Experimental data: PubChem BioAssay (NCI)
About 79,000 compounds went through this panel and 15% of them were active in at least one assay; those are over-represented in the sample as a whole. The source made the active and inactive calls. Cut-off read from the data, not from the text of the source: active = growth inhibition above about 70%; inactive = the rest.

Tests used:
[1] = NCI Yeast Anticancer Drug Screen. Data for the rad50 strain (AID 155);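 note: 0% = growth of vehicle-only cultures of the same strain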; conditions: S. cerevisiae rad50 strain growth inhibition; at 50.0 µM; stronger effect = higher value
In short: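 Yeast carrying a defined DNA repair defect were exposed to test compounds, and growth was compared with vehicle-treated controls to give percent inhibition.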

[2] = NCI Yeast Anticancer Drug Screen. Data for the mec2-1 strain (AID 157); conditions: S. cerevisiae mec2-1 strain, at 50.0 µM, stronger effect = higher value
In short: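 Compounds were applied to mec2-1 yeast cells. Their growth was then compared with that of vehicle-treated cultures to give growth inhibition.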

[3] = NCI Yeast Anticancer Drug Screen. Data for the sgs1 mgt1 strain (AID 161);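 note: 0% = growth of cultures given vehicle only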; conditions: S. cerevisiae sgs1 mgt1 strain, at 50.0 µM, stronger effect = higher value
In short: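 This yeast growth screen uses a strain with defined DNA-repair lesions; compound-treated growth is compared with vehicle-treated growth.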

[4] = NCI Yeast Anticancer Drug Screen. Data for the cln2 rad14 strain (AID 165);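 note: 0% = growth equal to vehicle treated cultures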; conditions: S. cerevisiae cln2 rad14 strain, at 50.0 µM, stronger effect = higher value
In short: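 Strain: cln2 rad14 yeast, altered in cell cycle control and DNA damage repair. Read-out: growth inhibition vs vehicle.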

[5] = NCI Yeast Anticancer Drug Screen. Data for the bub3 strain (AID 167); conditions: S. cerevisiae bub3 mutant strain, at 50.0 µM, stronger effect = higher value
In short: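 Compounds were applied to a genetically altered yeast strain carrying a cell-cycle control defect. Growth inhibition was scored against vehicle-treated controls.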

[6] = NCI Yeast Anticancer Drug Screen. Data for the mlh1 rad18 strain (AID 175); conditions: S. cerevisiae mlh1 rad18 strain growth inhibition; at 50.0 µM; stronger effect = higher value
In short: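 A repair-deficient yeast strain is exposed to test compound, and growth is scored relative to vehicle-treated controls.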

Measured: growth inhibition

Nc1ccc2c(c1)Oc1c(F)c(F)cc3c(=O)c(C(=O)O)cn-2c13
inactive: [1] 6.9% | [2] 11.2% | [3] 7.7% | [4] 16.1% | [5] 0% | [6] 48.1%

O=C1CSc2nc3ccc(Br)cc3c(=O)n21
inactive: [1] 16% | [2] 9.1% | [3] 11.2% | [4] -19.4% | [5] 18.6% | [6] 20.9%

Fc1ccc(N=Cc2ccc(C=Nc3ccc(F)cc3)cc2)cc1
inactive: [1] 20.9% | [2] 30.1% | [3] 18.7% | [4] 10.2% | [5] 38% | [6] 27.2%

N/N=C/c1cccn1-c1ccccc1Cl
inactive: [1] 33.8% | [2] 15.3% | [3] 26.9% | [4] 0.35% | [5] 28.2% | [6] 14.8%

O=C(NN1C(=O)CS(=O)(=O)C1c1ccc(C(F)(F)F)cc1)c1ccncc1 (stereo not given)
inactive: [1] -10.7% | [2] 2.2% | [3] 5.8% | [4] 8.8% | [5] 1.05% | [6] 7.75%

C=C(C(=C)N1N=NC2C3CCC(C3)C21)N1N=NC2C3CCC(C3)C21 (stereo not given)
inactive: [1] -5.9% | [2] -15.9% | [3] 10.3% | [4] 7.15% | [5] -4.75% | [6] -7.95%

N=C1N=Nc2nc(C(C(=O)c3ccc(O)cc3O)c3nc4n(c3O)C(=N)N=N4)c(O)n21 (stereo not given)
inactive: [1] 2.35% | [2] -4.3% | [3] 7.15% | [4] -24% | [5] -15.3% | [6] -2.4%

CCOC(=O)c1sc(SC)nc1NC(=O)c1ccc(Cl)cc1
inactive: [1] -26.6% | [2] 19.8% | [3] -49.6% | [4] 0.7% | [5] -2.55% | [6] -24.7%

C=CCNC(=S)Nc1cccc(C(C)OC(=O)NC(C)(C)C)c1 (stereo not given)
inactive: [1] 1.2% | [2] 30.9% | [3] 36.2% | [4] -5.8% | [5] 33.8% | [6] 20.6%

CC(=O)N(C(=O)CC(=O)N1N=C(c2ccccc2)C(N=Nc2ccccc2[N+](=O)[O-])C1=O)c1ccc(Cl)cc1 (stereo not given)
inactive: [1] -4.3% | [2] -21.8% | [3] -0.2% | [4] -37% | [5] -27.2% | [6] -19%

CCCC1(CC)COC(c2ccc(C)cc2)OC1 (stereo not given)
inactive: [1] 13.8% | [2] 0.9% | [3] -7.6% | [4] 5.85% | [5] 11.8% | [6] 3.35%

[S-]c1n[n+](-c2ccccc2)c(-c2ccc(Cl)cc2)s1
inactive: [1] -2.05% | [2] 5.8% | [3] 7.75% | [4] -3.65% | [5] -4.85% | [6] 0.45%

O=c1oc2c3ccc4ccccc4c3n(CCN3CCCCC3)c2c2ccccc12
inactive: [1] 30.4% | [2] 53.6% | [3] 22.9% | [4] 32.5% | [5] 44.3%
active: [6] 77.1%

CCOC(=O)Cc1nc2sc3c(c2c(=O)[nH]1)CCCC3
inactive: [1] 10.4% | [2] 1.8% | [3] 22.4% | [4] -0.9% | [5] 3.9% | [6] 17.2%

COc1cc(-c2cc(CCC(=O)Nc3ccccc3[N+](=O)[O-])n(-c3ccc([N+](=O)[O-])cc3[N+](=O)[O-])n2)ccc1O
inactive: [1] -5.2% | [2] -5.5% | [3] -42.7% | [4] 31.8% | [5] -4.65% | [6] -27.7%

CC1CCP(=O)(c2ccccc2)CC1 (stereo not given)
inactive: [1] 8.5% | [2] -10.8% | [3] -7.15% | [4] 6.9% | [5] -7.3% | [6] -35.2%

O=C(O)CN1C(=O)C2C3c4ccccc4C(c4ccccc43)C2C1=O (stereo not given)
inactive: [1] -5.65% | [2] -4.7% | [3] 1.25% | [4] -26.6% | [5] -19.6% | [6] 0%

Cc1cc2c(cc1C)NC1C(=O)C(c3ccccc3Cl)OC1=N2 (stereo not given)
inactive: [1] -1.2% | [2] -10.4% | [3] -2.4% | [4] 4.55% | [5] 0.55% | [6] 3.15%

CN(CCC#N)c1ccc(/C=C(\C#N)c2ccc(Br)cc2)cc1
inactive: [1] 12.2% | [2] -23.8% | [3] 13.6% | [4] -12% | [5] -0.85% | [6] -18.9%

COc1ccc2[nH]c3c4c(c(C)cc3c2c1)OC(C)(C)C=C4
inactive: [1] 16.2% | [2] -5.75% | [3] -4.05% | [4] -43.3% | [5] -16.6% | [6] -6.15%
